Shiga inhibitor – blocks Shiga toxin action in Vero cells; inhibition, % at 38.7 µM; Vero cells, Shiga toxin protein synthesis inhibition reporter; hit rate 9.2% among 290,000; AID 2315; in the data active means inhibition mostly above about 28%, no sharp cut-off; inactive means mostly below about 43%; further: 0% is about no effect
MARV entry inh – blocks Marburg virus binding to or entry into cells; Marburg virus pseudotyped entry inhibition, cell reporter; Potency, µM (highest dose often 37.8 µM), without a hit: at the highest dose activity change, negative = inhibition, actives largely listed as inhibitors; hit rate 1.8% among 300,000; AID 540276; calls by dose curve; tested in HEK293 cells; further: potency means the concentration at half of the fitted maximal effect; on the % scale 0 is the no-effect control and ±100 the full control effect
CHX counter – counter-screen hit for Shiga toxin inhibitors, cycloheximide | AID 2314 | cell reporter, cycloheximide protein synthesis inhibition counterscreen | max response, % | hit rate 12% among 300,000; in the data active means max response mostly above about 13%, no sharp cut-off; inactive means mostly below about 14%; further: read at 38.3 µM for the half of the compounds with a filed dose; 0% is about no effect
HCV inh – blocks hepatitis C virus; hit rate 3.4% among 340,000; Huh7.5.1 HCVcc-Cre infection, luciferase reporter, 44 h; Potency, µM (titrated, usually from 41.8 µM), for inactives: at the highest dose activity change, negative = inhibition, actives largely listed as inhibitors; active means well fitted inhibition curve with a large enough effect; inconclusive means small, poorly fitted or top-dose-only effect, or another doubt; inactive means no such curve, though single readings can be large or run the other way; further: potency means the concentration at half of the fitted maximal effect; on the % scale 0 is the no-effect control and ±100 the full control effect
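Infectious HCV cell culture screen: compound-treated cells (1,000/well, pre-plated 4 h) are infected with HCVcc-Cre at roughly 0.5 moi and grown 44 h. Infection is quantified by luciferase signal after 15 min substrate incubation at room temperature.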
LASV entry inh – Lassa virus entry inhibition; Potency, µM (top dose mostly 37.9 µM), for the others: top-dose activity change, negative = inhibition, actives largely listed as inhibitors; Lassa virus pseudotype entry inhibition, cell reporter; hit rate 1.2% among 300,000; calls by dose curve; tested in HEK293 cells; further: potency means the concentration at half of the fitted maximal effect; on the % scale 0 is the no-effect control and ±100 the full control effect; nearly all actives have a fitted effect of over 50% in size
FMDV inh – foot and mouth disease virus antiviral activity. Potency, µM (doses to about 57.9 µM), for inactives: at the highest dose activity change, negative = inhibition, hits mostly inhibitors. FMDV antiviral cell-based qHTS. hit rate 1.2% among 410,000. AID 1159524; calls by dose curve; tested in HEK293T cells; further: read-out not given here; potency means the concentration at half of the fitted maximal effect; on the % scale 0 is the no-effect control and ±100 the full control effect; nearly all actives have a fitted effect of over 45% in size
Active calls of the source: *; ? = inconclusive; nt = no result given; [ ] = remark or other dose. An excerpt weighted towards active compounds, which were near 13% of everything screened.

SMILES | Shiga inhibitor | MARV entry inh | CHX counter | HCV inh | LASV entry inh | FMDV inh
Cc1ccc(C(=O)N/N=C/c2cc(C)n(-c3ccc(Br)cc3)c2C)cc1[N+](=O)[O-] | 22 | ? | 9 | 20µM* | -18% | 4%
CCOc1ccc(CN2CCCC(CNC(=O)c3ccc(F)cc3)C2)cc1CO (stereo not drawn) | -10 | nt | 14 | 1% | nt | -20%
CCOC(=O)C1=C(c2ccccc2)NC(N)=NC1c1ccc(OCc2ccc(Cl)cc2)c(OC)c1 (stereo not drawn) | 30* | nt | 11 | ? | nt | 1%
O=C1CC(Sc2nnc(-c3ccccc3)o2)C(=O)N1c1ccccc1 (stereo not drawn) | 49* | ? | 22* | ? | 11% | ?
COc1ccc(C(C)=O)cc1CC(C(=O)c1ccc(C)cc1)N(C)C (stereo not drawn) | -3 | 8% | -3 | 9% | nt | -19%
Cc1cc(C)nc(SCc2ccc(C(=O)NNC(=O)Nc3cccc(Cl)c3)cc2)n1 | -7 | ? | -1 | 25µM* | 11µM* | 8%
COc1ccc(NS(=O)(=O)c2cn(C)nc2C)cc1 | -8 | -4%[46.1 µM] | 1 | 18% | 27%[46.1 µM] | 2%
Fc1ccc(N2CCN(C(c3cccs3)c3nnnn3CCc3ccccc3)CC2)cc1 (stereo not drawn) | 9 | 13µM* | -2 | -25% | 11µM* | -25%
O=c1cnnc(N/N=C/c2ccccn2)[nH]1 | -18 | nt | -2 | 6.3µM* | nt | -18%
CCOC(=O)c1cc2ccc3ccccc3c2s1 | 75* | 1% | 48* | ? | ? | 49%
O/C=c1\ccc2cccc3nc(C(F)(F)F)nc1c23 | -9 | ? | 6 | ? | -3% | 13µM*
CCS(=O)(=O)N1Cc2ccccc2CC1C(=O)Nc1nnc(SCc2ccc(C#N)cc2)s1 (stereo not drawn) | 5 | -15% | -2 | -12% | 0% | -28%
CS(=O)(=O)c1nc(S(=O)(=O)c2ccc(Cl)cc2)c(N2CCCCCC2)s1 | 12 | 13%[46.1 µM] | -3 | -2% | -15%[46.1 µM] | 33%
CCC(COC)NC(=O)CCc1nnc(Cc2c[nH]c3ccccc23)o1 (stereo not drawn) | 2 | nt | -2 | 9% | nt | 0%
CC(C)c1ccc(Nc2ccc(C(=O)O)cc2[N+](=O)[O-])cc1 | 43 | -1% | 19* | -3% | ? | 23%
COc1ccccc1NC(=O)c1cccc(S(=O)(=O)N2CCN(Cc3ccccc3)CC2)c1 | nt | -17%[46.1 µM] | nt | 10µM* | ? | -29%
O=C(O)c1cccc(CSc2ncn[nH]2)c1 | 24 | nt | 7.6* | 22% | nt | 3%
O=C(Cc1csc(N2CCOCC2)n1)N/N=C/c1cccc(O)c1 | -9 | 1% | -2 | -2% | 8% | -20%
O=C(NCCc1c[nH]c2ccccc12)c1cnc2sccn2c1=O | 84* | nt | 34* | 4% | nt | 0%
O=C(Nc1ccc2oc(-c3ccc4ccccc4c3)nc2c1)c1ccc(Cl)c(Cl)c1 | nt | nt | nt | nt | -12%[46.1 µM] | 8%
Cc1cc(C(=O)COc2cccnc2[N+](=O)[O-])c(C)n1-c1ccccc1F | 87* | nt | 40* | -27% | nt | -7%
O=C1c2ccccc2CN2C(=O)c3ccccc3CN12 | -4 | -6% | -1 | nt | 1% | -6%
O=C(NCc1ccc2c(c1)OCO2)Nc1ccc(F)cc1 | 44* | nt | 37* | 8% | nt | 38%
CC1(C)Cc2nc3sc4c(NCCO)ncnc4c3cc2CS1 | 26 | nt | 20* | ? | nt | 8%
CCCn1c2ccccc2c2nc3ccccc3nc21 | 27 | 2% | 19* | ? | -18% | -21%
SMILES | Shiga inhibitor | MARV entry inh | CHX counter | HCV inh | LASV entry inh | FMDV inh
Cc1nn(-c2ccc(N3CCCC3)nn2)c(C)c1CCC(=O)Nc1ccc(F)cc1F | nt | nt | nt | nt | 5%[46.1 µM] | 0%
COc1cccc(Oc2coc3cc(OC(=O)N4CCOCC4)ccc3c2=O)c1 | 27 | -16%[46.1 µM] | 11 | ? | -12% | -24%
CCOc1ccccc1N1CCN(C(=O)C2c3ccccc3Oc3ccccc32)CC1 | 2 | ? | 3 | ? | 7.1µM* | -4%
COc1cc(NC(=O)COc2ccc(-n3cnnn3)cc2)cc(OC)c1OC | nt | -9% | nt | 11µM* | 25% | ?
Cc1csc(NC(=O)c2cc3c(C)nn(Cc4ccccc4Cl)c3s2)n1 | 73 | ? | 42* | ? | -24% | ?
Cc1cc(Oc2ccc(=O)[nH]n2)nc(Cl)n1 | 47* | nt | 35* | 16% | nt | -1%
Nc1nc(N)nc(-c2cccc(Br)c2)n1 | nt | ? | nt | 3% | 16% | 22%
Cc1ccc(-c2nnc(SCCOc3ccccc3)o2)cc1 | nt | 4%[46.1 µM] | nt | nt | 18%[46.1 µM] | 7%
CCc1nnc(NC(=O)CSc2nnc(COc3ccc(C)cc3)n2-c2ccccc2)s1 | 17 | 0% | -2 | 16% | 14% | 3%
CC(C)(C)CN1CCN(Cc2cc3ccccc3[nH]2)CC1CCO (stereo not drawn) | -2 | nt | -3 | 9% | nt | -12%
CCOc1cc2[nH]c(=S)n(CCCC(=O)NCc3ccccn3)c(=O)c2cc1OCC | -12 | nt | -3 | 11% | nt | -3%
CC(C)(C)C(=O)C1=C(O)C(=O)N(Cc2ccccc2)C1c1ccccc1Cl (stereo not drawn) | nt | nt | -2 | 9% | nt | 69%
CC(=O)N1CCC2(CCCN(C(c3ccccc3)c3ccccc3)C2)CC1 | nt | nt | nt | nt | nt | -24%
CCCN(C)C1CN(Cc2cn(Cc3ccc(C(F)(F)F)cc3)nn2)S(=O)(=O)C1 (stereo not drawn) | nt | nt | nt | nt | nt | -12%
COCCn1c(=NC(=O)c2ccc(S(=O)(=O)N3CCOCC3)cc2)sc2cc(S(N)(=O)=O)ccc21 | -15 | -28%[46.1 µM] | -4 | ? | 25%[46.1 µM] | -17%
O=C1C=C(N2CCOCC2)C2(CCCCC2)O1 | 85 | 18% | 28* | -13% | ? | -9%
CC1(C)CC(=O)C(C=NCCN2CCN(CC(=O)Nc3ccc(Cl)cc3)CC2)=C(O)C1 | -1 | -12% | 7 | 13µM* | -5% | -13%
O=C(Cn1cccc1C(=O)c1ccccc1)NCc1cccnc1 | -23 | -8% | -1 | 23% | 23% | -6%
COc1ccc(N2CCN(c3ccc(NC(=O)/C=C\C(=O)O)cc3)CC2)cc1 | nt | nt | -1 | -3% | nt | -10%
CCCc1ccc2oc(C(=O)NCc3nnc(C)o3)c(C)c2c1 | 97* | -29%[46.1 µM] | 45* | -2% | ? | 39%
Cc1ccc(NC2Nc3cc(C)nn3S2)c(C)c1 (stereo not drawn) | 83* | 0%[46.1 µM] | 57* | 4% | -15% | 79%
Cc1ccccc1S(=O)(=O)/N=C(/c1ccccc1)N(C)C | 16 | nt | 9 | 13% | nt | 12%
CCOc1ccc(C(=O)N2CCc3ccccc32)cc1 | 64* | nt | 44* | -2% | nt | 58%
COc1ccc(/C=N/NC(=O)C(=O)NCc2cccnc2)cc1OC | -17 | -1% | -4 | -7% | -4% | 16%
CCOC(=O)c1ccc(Nc2ncccc2[N+](=O)[O-])cc1 | 62* | ? | 35* | 5% | ? | 43%
CC(NC(=O)c1ccc(Nc2nc3ccccc3n3nnnc23)cc1)c1ccccc1 (stereo not drawn) | nt | 30%[46.1 µM] | nt | nt | 1%[46.1 µM] | ?
Cc1cc(Cl)c(OCCCNCc2ccccc2)c(Br)c1 | -19 | ? | -2 | 25µM* | -14% | -15%

Screens (PubChem BioAssay)
